# High-throughput results: PubChem, several laboratories
# Most compounds without a hit are left out; they make up all but 6.7% or so of the library.
# Anthrax LF prot: inhibitors of Bacillus anthracis lethal factor protease | inhibition, % at 10 µM | P15917 | multiplex microsphere protease cleavage assay, LF | actives 0.12% (n = 360,000); further: plate controls were buffer without enzyme for full effect and enzyme alone for no effect
# Target sequence (P15917 whole entry, looked up): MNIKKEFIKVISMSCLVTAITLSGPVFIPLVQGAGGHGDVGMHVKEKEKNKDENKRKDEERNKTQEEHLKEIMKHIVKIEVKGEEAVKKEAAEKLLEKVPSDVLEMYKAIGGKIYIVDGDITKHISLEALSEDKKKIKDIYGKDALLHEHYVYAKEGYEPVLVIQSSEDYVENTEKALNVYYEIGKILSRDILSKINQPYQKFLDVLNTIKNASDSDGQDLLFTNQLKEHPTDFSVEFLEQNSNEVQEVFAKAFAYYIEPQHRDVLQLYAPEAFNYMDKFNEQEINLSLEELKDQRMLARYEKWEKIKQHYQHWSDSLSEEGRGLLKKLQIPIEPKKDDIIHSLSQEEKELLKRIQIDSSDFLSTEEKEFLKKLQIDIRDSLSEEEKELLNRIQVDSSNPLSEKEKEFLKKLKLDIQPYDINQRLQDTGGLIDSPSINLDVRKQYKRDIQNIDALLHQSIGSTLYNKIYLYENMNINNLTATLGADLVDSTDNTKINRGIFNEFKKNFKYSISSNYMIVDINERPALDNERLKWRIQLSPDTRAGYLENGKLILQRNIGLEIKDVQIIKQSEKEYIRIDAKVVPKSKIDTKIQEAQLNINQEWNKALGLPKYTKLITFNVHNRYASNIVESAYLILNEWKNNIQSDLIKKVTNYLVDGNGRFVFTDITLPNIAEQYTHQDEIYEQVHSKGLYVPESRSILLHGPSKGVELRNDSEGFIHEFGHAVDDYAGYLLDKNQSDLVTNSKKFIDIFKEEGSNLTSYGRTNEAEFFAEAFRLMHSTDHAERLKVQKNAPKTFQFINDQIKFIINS
# FBA Mtb inh: inhibits M. tuberculosis FBA enzyme; P9WQA3; purified M. tuberculosis FBA, fluorescence read-out; inhibition, % at 1 µM; actives 2.3% (n = 360,000); AID 588726; in the data active means inhibition above about 27%;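 further: 0% = vehicle and 100% = reference inhibitor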
# BoNT A protease: inhibitors of Botulinum neurotoxin A light chain protease. multiplex microsphere protease substrate cleavage, flow cytometry. inhibition, % at 10 µM. actives 0.17% (n = 360,000). AID 588499; further: plate controls were buffer without enzyme for full effect and enzyme alone for no effect
# Autofluor counter: counter-screen for toxin protease inhibitors: compound fluorescence. actives 3.1% (n = 360,000). compound autofluorescence counterscreen, microsphere flow cytometry; hits give high values. fluorescence intensity (concentration not given with the values); in the data active means fluorescence intensity above about 16000; inconclusive means no clear call, values can overlap the other calls
# BoNT F protease: blocks Botulinum neurotoxin F light chain protease; Multiplex microsphere protease cleavage assay, flow cytometry; actives 0.22% (n = 360,000); inhibition, % at 10 µM; in the data active means inhibition above about 35%, passing the limit was not always enough; inconclusive means no clear call, values can overlap the other calls; further: plate controls were buffer without enzyme for full effect and enzyme alone for no effect
# GDH-TPI counter: GDH-TPI coupled enzyme inhibition counter-screen | AID 588335 | inhibition, % at 4.8 µM | GDH-TPI coupled enzyme counterscreen, NADH absorbance | actives 1.2% (n = 360,000); in the data active means inhibition above about 30%;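 further: 0% = DMSO wells and 100% = wells lacking the enzyme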
# * hit, by the source's call; ? = inconclusive; . = no result given. Unless noted, no stated cut-off is given here; in the data, active means inhibition above about 30%; inconclusive means no clear call, values can overlap the other calls; inactive means below that.
SMILES,Anthrax LF prot,FBA Mtb inh,BoNT A protease,Autofluor counter,BoNT F protease,GDH-TPI counter
CN(C(=O)c1cccc(NC(=O)Cc2ccccc2)c1)c1ccccc1,-13,0,-1,4074,-12,-4
CCCCNCc1cc(Br)c(OCC(=O)N2CCOCC2)c(OC)c1,-8,0,8,16518*,7,3
CC(=O)CSc1nc(N)c(C#N)c(-c2cccs2)c1C#N,5,-1,0,9364,2,12
CCOC(=O)/C(C#N)=N/Nc1ccc(S(=O)(=O)Nc2cc(OC)nc(OC)n2)cc1,-2,-8,-2,3763,?,38*
CCn1c(CN2CCOCC2)nnc1SCC(=O)Nc1ccccc1C,-1,3,2,?,4,8
Cc1cccc(NC(=O)c2sccc2-n2cccc2)c1C,-4,-7,0,3802,7,-6
O=C(Nc1ccc(F)cc1)N1CCC(c2nc3c(nnn3Cc3cccc(Cl)c3)c(=O)[nH]2)CC1,-2,3,-5,25569*,-10,-7
O=C(COc1ccc(Oc2ccccc2)cc1)NCc1cn2ccccc2n1,-1,8,-1,4531,-7,-3
Cc1ccc(C(C)NC(=O)/C(C#N)=C\c2c(C)[nH]c3ccccc23)cc1 (stereo not drawn),-4,2,0,11242,5,9
Cc1cc(Br)ccc1OCCCCNCCO,-1,1,-7,21727*,-9,-11
Fc1cccc(F)c1CN1CCN(c2ncccn2)CC1,-6,0,-1,11369,-8,7
O=C(O)c1cccc(NC(=S)NC(=O)c2ccc3ccccc3c2)c1,0,8,2,5692,9,10
CCOC(=O)C(=O)Nc1ccccc1C(=O)NC(C)C,-1,0,0,22964*,0,3
Cc1ccc(S(=O)(=O)NCC(=O)NC2CCCC2)cc1,0,8,-2,23092*,-1,-2
Nc1nc(-c2cccnc2)nn1C(=O)COc1ccccc1,-2,-7,-2,24503*,-6,1
CC1CN(c2cc3nccnc3cc2F)CC(C)O1 (stereo not drawn),1,0,?,16271*,1,18
COc1ccccc1Nc1nc(NCC(C)C)nc(N)c1[N+](=O)[O-],-1,-2,?,?,?,9
O=C(c1cccs1)N1CCN=C1SCc1cccc(F)c1,7,-2,0,4558,3,4
CCn1c(SCC(=O)Nc2nc(C)c(C)s2)nnc1-c1cccnc1,-1,0,-5,17323*,-6,6
Cc1ccc(CCNC(=O)C2CCCN(C(=O)N(C)C)C2)cc1 (stereo not drawn),-6,0,-6,25529*,-12,7
COc1ccccc1CCNC(=O)CCNS(=O)(=O)c1ccc(NC(C)=O)cc1,2,0,-4,6410,-12,-14
CCOC(=O)c1ccccc1NC(=O)Cc1ccccc1OC,1,1,-3,20686*,-4,-8
CC1=CC(c2ccc(Cl)cc2)n2nc(N3C(=O)CCC3=O)nc2N1 (stereo not drawn),1,167*,0,3406,11,16
Cc1ccccc1OCC(=O)OCC(=O)NC1CCCC(C)C1C (stereo not drawn),-5,3,0,2939,0,6
CC1=C(C(=O)Nc2ccccc2)C(c2ccco2)NC(=O)N1 (stereo not drawn),-4,0,1,9478,5,8
SMILES,Anthrax LF prot,FBA Mtb inh,BoNT A protease,Autofluor counter,BoNT F protease,GDH-TPI counter
O=C(C1CCCC1)N1CCN(S(=O)(=O)c2ccc(F)cc2)CC1,12,0,-7,2932,-17,18
Cc1ccc(-c2nn(-c3cc(Cl)ccc3[N+](=O)[O-])c(=O)c3ccccc23)cc1,-2,3,-3,24146*,-5,6
CCOC(=O)N1CCN(/C=C(\C#N)c2nc3ccccc3s2)CC1,.,1,.,.,.,35*
Cc1ccc(N=Nc2c(O)[nH]c(=O)[nH]c2=O)c([N+](=O)[O-])c1,0,-3,0,4408,24,17
Cc1ccc(NC(=O)CN(C)C(=O)C(c2ccccc2)c2ccccc2)cc1,-8,0,0,3820,-5,9
Cc1ccsc1/C=N/N=C/c1sccc1C,-6,0,-1,3635,2,33*
